The results in this text go back to the supplement of paper PMC4954754.

± gives the uncertainty stated by the source.

The first test concerns HEK293T-Rex XBP1-RLuc. Description: XBP1-RLuc splicing reporter activation, triplicate, relative to 500 nM thapsigargin (% of thapsigargin); higher = stronger IRE1/XBP1s reporter activation. The settings on record: 6.8 µM; 18 h; screen: confirmation. How it is done:
(§1)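 HEK293T-Rex cells stably expressing the ERSE-firefly luciferase (BiP promoter, ATF6-preferring) or XBP1-splicing Renilla luciferase (IRE1/XBP1s) reporter, 1536-well plates, compound at 6.8 µM for 18 hr at 37 °C; luminescence read […] and expressed as % activation = 100*(compound - median DMSO)/(median 500 nM thapsigargin - median DMSO). Primary screen was single-pass; confirmation screen in triplicate (mean ± SD).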
Turning to `O=C(CCc1ccccc1)Nc1ccc(Cl)cn1`, the “XBP1-RLuc splicing reporter activation” value was determined as 0.292 ± 0.79.
The same measure, in the same setting: the same measure for `COc1cccc(-c2cc(C(=O)Nc3cc(C)ccc3O)no2)c1`: 12.6 ± 4.8.
For `CCCNC(=O)c1cc(-c2cccs2)on1`, the “XBP1-RLuc splicing reporter activation” value came out at 5.97 ± 0.33.
The same measure, in the same setting: the figure for `Cn1cccc1/C=C1/SC(=Nc2ccccc2)NC1=O` is 5.98 ± 0.28; for `C=CCn1c(N2CCC(C(=O)NCCc3ccc(O)c(O)c3)CC2)nc2ccccc21` it is 33.9 ± 2.
Same read-out and setting: the same measure for `CCCNC(=O)c1cc(-c2ccc(F)cc2)on1`: 4.12 ± 0.34.
Same read-out and setting: the same measure for `CN1C(=O)/C(=C\c2ccc(O)c(O)c2)SC1=S`: 13.9 ± 1.8; for `Nc1c(C(=O)Nc2ccccc2)sc2nc3c(cc12)CCCCC3`: 12.6 ± 4.7.
For the compound `Nc1ccc2sc(-c3cc(Cl)c(N)c(Cl)c3)nc2c1`, the “XBP1-RLuc splicing reporter activation” value was 10.16 ± 0.093.
For `Cc1ccc(O)c(-c2cc(-c3cccs3)[nH]n2)c1`, the “XBP1-RLuc splicing reporter activation” value is 7.79 ± 0.86.
Still for that read-out and setting: the figure for `Cc1ccc(O)c(N/C=C/C(=O)c2cccs2)c1` is 4.09 ± 1.2; for `Cc1ccc(O)c(NC(=O)c2cc(-c3ccco3)on2)c1` it is 19 ± 4.5; for `O=C(NC1CCCC1)c1cc(-c2cccs2)on1` it is 4.95 ± 0.3.
For the compound `COc1ccc(-c2cnnc(N/N=C/c3ccc(O)c(O)c3)n2)cc1`, the “XBP1-RLuc splicing reporter activation” value amounted to 24 ± 2.2.
With `COc1ccc(-c2nn(-c3ccccc3)cc2/C=C/C(=O)O)cc1[N+](=O)[O-]`, the “XBP1-RLuc splicing reporter activation” value stood at 8.64 ± 1.1.
`CN(C)/C=N/C1=C(C#N)C(c2ccc3c(c2)OCO3)c2ccc3ccccc3c2O1` (stereo unspecified): the “XBP1-RLuc splicing reporter activation” value came out at 1.3 ± 3.6.
Still for that read-out and setting: the figure for `CCOc1cc(/C=C2/NC(=O)N(c3cccc(Cl)c3)C2=O)ccc1O` is 22.9 ± 1.5; for `O=C1N/C(=C/c2ccc(O)cc2)C(=O)N1c1ccccc1` it is 49 ± 4.5; for `Cc1ccc(NC(=O)/C=C/c2ccco2)nc1` it is 5.22 ± 0.94.
In the case of `O=C(N/N=C/c1ccc2c(c1)OCO2)c1cccc(F)c1`, the “XBP1-RLuc splicing reporter activation” value was determined as 1.67 ± 0.99.
Still for that read-out and setting: the same measure for `O=C(/C=C/c1ccccc1)Nc1ccc(Cl)cn1`: 1.96 ± 0.26; for `Cc1ccccc1-c1cc(=O)c2cc(Cl)ccc2o1`: 8.38 ± 3.8.
With `O=C(N/N=C\c1ccccc1[N+](=O)[O-])c1[nH]nc2c1CCc1ccccc1-2`, the “XBP1-RLuc splicing reporter activation” value stood at 3.05 ± 1.7.
In the case of `CCC(=O)N(Cc1cc2cc(C)ccc2n2nnnc12)C1CCCC1`, the “XBP1-RLuc splicing reporter activation” value stood at 4.74 ± 0.41.
Regarding `CCN1C(=O)/C(=C\c2ccc(O)cc2O)SC1=S`, the “XBP1-RLuc splicing reporter activation” value came out at 13.6 ± 1.7.
The same measure, in the same setting: the figure for `Cc1cc(C)c(OCC(=O)N/N=C/c2ccc(O)c(O)c2)c(Br)c1` is 17.1 ± 1.1; for `Cc1ccc(O)c(NC(=O)c2cc(C3CC3)on2)c1` it is 13.9 ± 2.1; for `C(=C\c1ccccc1)/C=N/Nc1nc2ccccc2[nH]1` it is 5.21 ± 0.2.
The same measure, in the same setting: the same measure for `CCCCNC(=O)c1cc(-c2ccc(F)cc2)on1`: 7.08 ± 0.26; for `CC(=O)Nc1ccc2nc(-c3ccc(OC(C)=O)cc3)sc2c1`: 21.7 ± 1; for `COc1ccccc1-c1cnnc(N/N=C/c2c[nH]c3ccccc23)n1`: 8 ± 0.78.
Still for that read-out and setting: the same measure for `COc1cc(/C=C/c2ccc(O)c(OC)c2)ccc1O`: 31.8 ± 2.2; for `Cc1ccc(Nc2nc(N)c3ccccc3n2)cc1Cl`: 8.06 ± 2.4.
Regarding `CC(=O)c1cccc(Nc2nc(-c3ccc(O)c(O)c3)cs2)c1`, the “XBP1-RLuc splicing reporter activation” value amounted to 21.8 ± 1.3.
For the compound `C/C(=N\NC(=O)c1n[nH]c2c1CCCC2)c1ccc2ccccc2c1`, the “XBP1-RLuc splicing reporter activation” value stood at 1.43 ± 0.96.
Still for that read-out and setting: the same measure for `CCCCNc1ncnc2c1cnn2-c1ccc(Cl)cc1`: 1.56 ± 1.6; for `Cc1cc(C)nc(/N=C(\N)Nc2ccc(OCCC(C)C)cc2)n1`: 101 ± 1.1; for `CC(=Nc1ccc(O)cc1)c1sc2ccccc2c1O`: 15.7 ± 4.1.

The next test relates to HEK293T-Rex ERSE-FLuc. Description: ERSE-FLuc reporter activation, triplicate confirmation, relative to 500 nM thapsigargin (% of thapsigargin); higher = stronger ATF6/ERSE reporter activation. The settings on record: 6.8 µM; 18 h; screen: confirmation. The protocol:
as §1
For the compound `O=C(CCc1ccccc1)Nc1ccc(Cl)cn1`, the ERSE-FLuc reporter activation amounted to 27.8 ± 4.6.
In turn, `COc1cccc(-c2cc(C(=O)Nc3cc(C)ccc3O)no2)c1` displayed an ERSE-FLuc reporter activation of 43.9 ± 11.
`CCCNC(=O)c1cc(-c2cccs2)on1` registered an ERSE-FLuc reporter activation of 51.5 ± 5.4.
Still for that read-out and setting: the figure for `Cn1cccc1/C=C1/SC(=Nc2ccccc2)NC1=O` is 37.4 ± 1.9; for `C=CCn1c(N2CCC(C(=O)NCCc3ccc(O)c(O)c3)CC2)nc2ccccc21` it is 28.9 ± 6.2; for `CCCNC(=O)c1cc(-c2ccc(F)cc2)on1` it is 42 ± 5.5.
Compound `CN1C(=O)/C(=C\c2ccc(O)c(O)c2)SC1=S` came in with an ERSE-FLuc reporter activation of 25.2 ± 1.4.
Still for that read-out and setting: the same measure for `Nc1c(C(=O)Nc2ccccc2)sc2nc3c(cc12)CCCCC3`: 35.6 ± 5.3; for `Nc1ccc2sc(-c3cc(Cl)c(N)c(Cl)c3)nc2c1`: 30.8 ± 2.4; for `Cc1ccc(O)c(-c2cc(-c3cccs3)[nH]n2)c1`: 44.2 ± 7.9.
`Cc1ccc(O)c(N/C=C/C(=O)c2cccs2)c1`: the ERSE-FLuc reporter activation came out at 62.1 ± 12.
As for `Cc1ccc(O)c(NC(=O)c2cc(-c3ccco3)on2)c1`, the ERSE-FLuc reporter activation was 74.4 ± 8.9.
Take `O=C(NC1CCCC1)c1cc(-c2cccs2)on1`: the ERSE-FLuc reporter activation is 25.7 ± 2.1.
Compound `COc1ccc(-c2cnnc(N/N=C/c3ccc(O)c(O)c3)n2)cc1` gave an ERSE-FLuc reporter activation of 35.9 ± 7.5.
The same measure, in the same setting: the figure for `COc1ccc(-c2nn(-c3ccccc3)cc2/C=C/C(=O)O)cc1[N+](=O)[O-]` is 31.7 ± 4.4; for `CN(C)/C=N/C1=C(C#N)C(c2ccc3c(c2)OCO3)c2ccc3ccccc3c2O1` (stereo unspecified) it is 26.1 ± 9.6; for `CCOc1cc(/C=C2/NC(=O)N(c3cccc(Cl)c3)C2=O)ccc1O` it is 30.5 ± 9.3.
`O=C1N/C(=C/c2ccc(O)cc2)C(=O)N1c1ccccc1` came in with an ERSE-FLuc reporter activation of 66.4 ± 15.
For `Cc1ccc(NC(=O)/C=C/c2ccco2)nc1`, the ERSE-FLuc reporter activation amounted to 27.9 ± 7.1.
`O=C(N/N=C/c1ccc2c(c1)OCO2)c1cccc(F)c1` gave an ERSE-FLuc reporter activation of 27.1 ± 2.4.
Still for that read-out and setting: the same measure for `O=C(/C=C/c1ccccc1)Nc1ccc(Cl)cn1`: 27.9 ± 6.3; for `Cc1ccccc1-c1cc(=O)c2cc(Cl)ccc2o1`: 25.5 ± 3.8; for `O=C(N/N=C\c1ccccc1[N+](=O)[O-])c1[nH]nc2c1CCc1ccccc1-2`: 31.4 ± 3.
The same measure, in the same setting: the same measure for `CCC(=O)N(Cc1cc2cc(C)ccc2n2nnnc12)C1CCCC1`: 33.5 ± 2.4; for `CCN1C(=O)/C(=C\c2ccc(O)cc2O)SC1=S`: 36.3 ± 8.3; for `Cc1cc(C)c(OCC(=O)N/N=C/c2ccc(O)c(O)c2)c(Br)c1`: 28.7 ± 6.2.
Still for that read-out and setting: the same measure for `Cc1ccc(O)c(NC(=O)c2cc(C3CC3)on2)c1`: 59.4 ± 7.7.
Turning to `C(=C\c1ccccc1)/C=N/Nc1nc2ccccc2[nH]1`, the ERSE-FLuc reporter activation amounted to 27.2 ± 3.8.
For the compound `CCCCNC(=O)c1cc(-c2ccc(F)cc2)on1`, the ERSE-FLuc reporter activation came to 40.8 ± 5.3.
`CC(=O)Nc1ccc2nc(-c3ccc(OC(C)=O)cc3)sc2c1`: the ERSE-FLuc reporter activation was 25.9 ± 3.6.
Take `COc1ccccc1-c1cnnc(N/N=C/c2c[nH]c3ccccc23)n1`: the ERSE-FLuc reporter activation is 37.9 ± 9.7.
`COc1cc(/C=C/c2ccc(O)c(OC)c2)ccc1O` had an ERSE-FLuc reporter activation of 35.9 ± 9.1.
On to `Cc1ccc(Nc2nc(N)c3ccccc3n2)cc1Cl`, for which the ERSE-FLuc reporter activation is 34.8 ± 5.8.
As to `CC(=O)c1cccc(Nc2nc(-c3ccc(O)c(O)c3)cs2)c1`, the ERSE-FLuc reporter activation is 31.6 ± 5.1.
`C/C(=N\NC(=O)c1n[nH]c2c1CCCC2)c1ccc2ccccc2c1` had an ERSE-FLuc reporter activation of 30.7 ± 2.6.
For the compound `CCCCNc1ncnc2c1cnn2-c1ccc(Cl)cc1`, the ERSE-FLuc reporter activation turned out to be 30.3 ± 4.6.
`Cc1cc(C)nc(/N=C(\N)Nc2ccc(OCCC(C)C)cc2)n1` gave an ERSE-FLuc reporter activation of 58.2 ± 6.3.
Consider `CC(=Nc1ccc(O)cc1)c1sc2ccccc2c1O`, for which the ERSE-FLuc reporter activation amounted to 27.4 ± 4.2.
